Consider 75 compounds from paper PMC12751014, “Non-Catalytic Inhibitors of the p38/MK2 Interface: Repurposing Approved Drugs to Target Neuroinflammation in Alzheimer’s Disease” (Journal of Medicinal Chemistry, 2025).

The campaign covered roughly 1,900 compounds. About 50 (3%) showed an effect of 50% or more. Shown is part of a subset that was picked to be rich in strong results.

Sequence of p38/MK2 protein–protein interaction (VF-p38α / GST-MK2) (Q16539 2-360 limits assumed): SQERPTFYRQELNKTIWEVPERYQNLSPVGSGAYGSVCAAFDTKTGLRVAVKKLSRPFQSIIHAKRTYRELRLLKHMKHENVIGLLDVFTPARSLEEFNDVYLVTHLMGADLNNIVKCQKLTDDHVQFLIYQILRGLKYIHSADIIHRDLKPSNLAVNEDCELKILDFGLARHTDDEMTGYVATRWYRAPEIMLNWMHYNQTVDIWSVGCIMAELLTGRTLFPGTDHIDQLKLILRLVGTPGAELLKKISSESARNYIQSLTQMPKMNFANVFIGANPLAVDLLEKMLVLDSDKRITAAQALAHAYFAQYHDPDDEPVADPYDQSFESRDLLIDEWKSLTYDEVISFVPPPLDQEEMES

The experiment addresses p38/MK2 protein–protein interaction (VF-p38α / GST-MK2) (Homo sapiens, UniProt Q16539). Description: primary screen, percent of control activity; higher = less effect of the substance. Details: species or system HEK293T cell lysate transfected with VF-p38α and GST-MK2; unclear (methods say 'quintuplet replicates'). How it is done:
The TR-FRET assay was conducted in a 1536-well plate (Corning, catalog no. 3724) with HEK293T cell lysate transfected with VF-p38α and GST-MK2. Cell-lysate concentration was optimized with a titration experiment. Anti-Flag-Tb and anti-GST-d2 antibodies (Revvity, catalog no. 61FGBTLB) were used to couple p38α and MK2, respectively. A multiple-drop Combi dispenser (Thermo Scientific) combined reaction mixtures in quintuplet replicates. The TR-FRET signals were measured using a BMG Labtech PHERAstar FSX plate reader and normalized to the percent of DMSO control.
In turn, `COc1cc(-c2ncn(C=CC(=O)OC(C)C)n2)cc(C(F)(F)F)c1` returned a Pct of control of 91.8%. In turn, `COc1ccc(CCC(=O)c2c(O)cc(OC3OC(CO)C(O)C(O)C3OC3OC(C)C(O)C(O)C3O)cc2O)cc1O` (stereo not drawn) registered a Pct of control of 94.3%. Consider `CC(=Cc1ccc(C(=O)O)cc1)c1ccc2c(c1)C(C)(C)CCC2(C)C`, for which the Pct of control is reported as 78.8%.

Compound `CCCC[N+]1(C)C2CC(OC(=O)C(CO)c3ccccc3)CC1C1OC12.[Br-]` (stereo not drawn) registered a Pct of control of 96.8%. In turn, `CCOC(=O)C1=C(COCCN)NC(C)=C(C(=O)OC)C1c1ccccc1Cl.O=S(=O)(O)c1ccccc1` (stereo not drawn) returned a Pct of control of 91.6%.

The compound `CN(C)CCCN1c2ccccc2Sc2ccc(C(F)(F)F)cc21.Cl` displayed a Pct of control of 95.7%. As for `CN1CCN(c2nc(C3=C(c4c[nH]c5ccccc45)C(=O)NC3=O)c3ccccc3n2)CC1`, the Pct of control came to 109%. As for `CCC(NC(C)C)C(O)c1ccc(O)c(O)c1.CS(=O)(=O)O` (stereo not drawn), the Pct of control is on record as 90%. `COc1cc2nc(N(C)CCCNC(=O)C3CCCO3)nc(N)c2cc1OC.Cl` (stereo not drawn) gave a Pct of control of 17.9%. For `CC12CC3CC(C)(C1)CC(N)(C3)C2.Cl` the value was 94.2%; for `O=C(c1ccccc1)c1ccc2n1CCC2C(=O)O` (stereo not drawn), 97.5%; for `NC(=O)c1cccc(-c2cccc(OC(=O)NC3CCCCC3)c2)c1`, 91.2%. In turn, `CCc1ccc(CCOc2ccc(CC3SC(=O)NC3=O)cc2)nc1` (stereo not drawn) showed a Pct of control of 97.3%. `CN1C(=O)CCS(=O)(=O)C1c1ccc(Cl)cc1` (stereo not drawn): the Pct of control stood at 95.4%. The compound `CC(COc1ccccc1)N(CCCl)Cc1ccccc1.Cl` (stereo not drawn) showed a Pct of control of 85.4%. Consider `CS(=O)(=O)Nc1ccc([N+](=O)[O-])cc1Oc1ccccc1`, for which the Pct of control was 95.3%. As to `c1cc(-c2cnn3cc(-c4ccc(N5CCNCC5)cc4)cnc23)c2cccnc2c1`, the Pct of control stood at 10.1%. With `Cc1c(NC(=O)c2ccc(C(C)(C)C)cc2)cccc1-c1cn(C)c(=O)c(Nc2ccc(C(=O)N3CCOCC3)cc2)n1`, the Pct of control turned out to be 104%.

Regarding `COc1c(C)c(C(=O)c2ccc(N)c(C(=O)[O-])c2)n2ccccc12.[Na+]`, the Pct of control was found to be 94%. Regarding `CCCNC(C)C(=O)Nc1ccccc1C` (stereo not drawn), the Pct of control is recorded as 96.3%.

`C=C1C(=O)[C@]23[C@H](O)[C@H]1CC[C@H]2[C@@]12CO[C@]3(O)[C@@H](O)[C@@H]1C(C)(C)CC[C@@H]2O` came in with a Pct of control of 42.8%.

`CS(=O)(=O)O.CS(=O)(=O)O.Cc1ccc(C(=O)Nc2ccc(CN3CCN(C)CC3)c(C(F)(F)F)c2)cc1C#Cc1cnc2[nH]ncc2c1` gave a Pct of control of 73.8%. On to `O=C(NCC1(c2nc(-c3ccccc3)cs2)CCOCC1)c1cccc(-c2noc(C(F)(F)F)n2)c1`, for which the Pct of control was 114%. On to `CC[C@@H]([C@H](C)O)n1ncn(-c2ccc(N3CCN(c4ccc(OC[C@@H]5CO[C@@](Cn6cncn6)(c6ccc(F)cc6F)C5)cc4)CC3)cc2)c1=O`, for which the Pct of control was 97%. On to `CCOC(=O)n1ccn(C)c1=S`, for which the Pct of control was 98.2%. `CS(=O)(=O)CCNCc1ccc(-c2ccc3ncnc(Nc4ccc(OCc5cccc(F)c5)c(Cl)c4)c3c2)o1` registered a Pct of control of 88.1%. For `COc1cc2nc(N3CCN(C(=O)C4COc5ccccc5O4)CC3)nc(N)c2cc1OC.CS(=O)(=O)O` (stereo not drawn) the value was 41.5%; for `CS(=O)(=O)c1ccc(-c2cnc(N)c(C(=O)Nc3ccccc3)n2)cc1`, 101%. Take `CCC(C)n1ncn(-c2ccc(N3CCN(c4ccc(OCC5COC(Cn6cncn6)(c6ccc(Cl)cc6Cl)O5)cc4)CC3)cc2)c1=O` (stereo not drawn): the Pct of control is recorded as 88.6%. `O=C(O)c1ccc(N2C(=O)C(=Cc3ccc(-c4ccc([N+](=O)[O-])cc4)o3)C=C2c2ccccc2)cc1` displayed a Pct of control of 24.8%. On to `Cc1cccc(C#Cc2ccccc2)n1`, for which the Pct of control is listed as 29.7%.

Turning to `CCCC1OC2CC3C4CCC5=CC(=O)C=CC5(C)C4C(O)CC3(C)C2(C(=O)CO)O1` (stereo not drawn), the Pct of control is listed as 101%. For `COc1ccccc1S(=O)(=O)Nc1ccc2c(c1)CN(C)C(=O)N2`, the Pct of control stood at 117%. The compound `O=C(Oc1ccc([N+](=O)[O-])cc1)N1CCC(C(O)(c2ccc3c(c2)OCO3)c2ccc3c(c2)OCO3)CC1` returned a Pct of control of 94.2%.

Regarding `CC(C)c1cc(C(C)C)c(CC(=O)NS(=O)(=O)Oc2c(C(C)C)cccc2C(C)C)c(C(C)C)c1`, the Pct of control was found to be 36.9%.

Compound `Cc1cc(C(C#N)c2ccc(Cl)cc2)c(Cl)cc1NC(=O)c1cc(I)cc(I)c1[O-].[Na+]` (stereo not drawn) showed a Pct of control of 46.2%. In the case of `CCOC(=O)c1ccc(N)cc1`, the Pct of control is on record as 97.4%. In turn, `CC(C)N(CCC(=O)c1ccc2ccccc2c1)Cc1ccccc1.Cl` showed a Pct of control of 26.2%. For `CC(=O)O.Cc1cc2c(C(C)C)c(O)c(O)c(C=O)c2c(O)c1-c1c(C)cc2c(C(C)C)c(O)c(O)c(C=O)c2c1O` [S2303], the Pct of control is 26.8%. `Nc1ncnc2c1ncn2[C@@H]1O[C@H](CO)[C@@H](O)[C@@H]1O` [S1784] had a Pct of control of 91.5%. `CCN(C(=O)c1c(O)c2c(Cl)cccc2n(C)c1=O)c1ccccc1` showed a Pct of control of 88.3%. For the compound `CC(C)(C)NC[C@H](O)COc1nsnc1N1CCOCC1.O=C(O)C=CC(=O)O`, the Pct of control is listed as 94.2%. For the compound `O=C(NCCCNc1nc(Nc2cccc(NC(=O)N3CCCC3)c2)ncc1I)c1cccs1`, the Pct of control stood at 105%. Regarding `O=C(NNc1ccccc1)c1ccncc1`, the Pct of control turned out to be 97.3%. In turn, `Cc1cc(C(=O)CN2CCCC2)c(C)n1-c1ccc(F)cc1` came in with a Pct of control of 88.5%. `O=C(O)CCC1CCC(c2cc(F)ccc2F)(S(=O)(=O)c2ccc(Cl)cc2)CC1` (stereo not drawn) registered a Pct of control of 85.6%. For `Cc1cnc(NC(=O)Nc2cc(Br)c(C)cc2OCC2CNCCO2)cn1` (stereo not drawn) the value was 73.3%; for `Cl.O=S(=O)(c1cccc2cnccc12)N1CCCNCC1`, 93.6%. For `CCCCCC=CCC=CCCCCCCCC(=O)OC(COC(=O)CCCCCCCCCCCCCCC)COP(=O)([O-])OCC[N+](C)(C)C` (stereo not drawn), the Pct of control is 95.3%. In the case of `CCC1OC(=O)C(C)C(OC2CC(C)(OC)C(O)C(C)O2)C(C)C(OC2OC(C)CC(N(C)C)C2O)C(C)(O)CC(C)C(=NOCOCCOC)C(C)C(O)C1(C)O` (stereo not drawn), the Pct of control is recorded as 103%. For `Cc1ccc(Cl)c(Nc2ccccc2C(=O)[O-])c1Cl.[Na+]` the value was 95.1%; for `COC(=O)C1=C(C)NC(C)=C(C(=O)OC)C1c1ccccc1[N+](=O)[O-]`, 87%; for `C[C@@H]1[C@H](O)[C@@H](C)/C=C/C=C/C=C/C=C/C=C/C=C/C=C/[C@H](O[C@@H]2O[C@H](C)[C@@H](O)[C@H](N)[C@@H]2O)C[C@@H]2O[C@](O)(C[C@@H](O)C[C@@H](O)[C@H](O)CC[C@@H](O)C[C@@H](O)CC(=O)O[C@H]1C)C[C@H](O)[C@H]2C(=O)O`, 48.7%.

On to `C[C@@H]1C/C=C/C=C/C=C/C=C/[C@H](O[C@@H]2O[C@H](C)[C@@H](O)[C@H](N)[C@@H]2O)C[C@@H]2O[C@](O)(C[C@@H](O)C[C@H]3O[C@@H]3/C=C/C(=O)O1)C[C@H](O)[C@H]2C(=O)O`, for which the Pct of control came to 97.8%.

`Cl.Cl.O=C1c2c(O)ccc(O)c2C(=O)c2c(NCCNCCO)ccc(NCCNCCO)c21`: the Pct of control stood at 92%.

As for `CN(C)c1ccc(-c2nc3ncc(Cl)c(N4CCN(CC(=O)Nc5nccs5)CC4)c3[nH]2)cc1`, the Pct of control is 97.9%. For the compound `CN(C)CCC(c1ccc(Cl)cc1)c1ccccn1.O=C(O)C=CC(=O)O` (stereo not drawn), the Pct of control stood at 93.2%. `Cl.O=C(O)Cc1cccc(OCCCN(Cc2cccc(C(F)(F)F)c2Cl)CC(c2ccccc2)c2ccccc2)c1` returned a Pct of control of 39.4%. For `COC1CCN(C(=O)c2cc(Cc3n[nH]c(=O)c4ccccc34)ccc2F)CC1` the value was 95.8%; for `Cl.NC1CC1c1ccccc1` (stereo not drawn), 91.7%. `CCCCCCCCCCCCCCCC(=O)OCC(O)C1OC(=O)C(O)=C1O` (stereo not drawn) had a Pct of control of 33.2%. Next, `O=NN(CCCl)C(=O)NC1CCCCC1`: 82.9%; `CC(=O)OC1(C(C)=O)CCC2C3CC(C)C4=CC(=O)CCC4(C)C3CCC21C` (stereo not drawn): 87%; `NC(=O)N1c2ccccc2C=Cc2ccccc21`: 93.5%.

The compound `COc1cc(=C2C=c3ccccc3=N2)[nH]c1=Cc1[nH]c(C)cc1C.CS(=O)(=O)O` yielded a Pct of control of 37.5%. In the case of `O=C1c2c(O)ccc(O)c2C(=O)c2c(NCCNCCO)ccc(NCCNCCO)c21`, the Pct of control is listed as 45.7%. Compound `CC(C)(C)CC(C)(C)c1ccc(O)c(Cc2ccc(Cl)cc2Cl)c1` gave a Pct of control of 88.3%. Compound `O=C(/C=C/C=C/c1ccc2c(c1)OCO2)N1CCCCC1` returned a Pct of control of 82.5%. Consider `CN(c1ncccc1CNc1nc(Nc2ccc3c(c2)CC(=O)N3)ncc1C(F)(F)F)S(C)(=O)=O.Cl`, for which the Pct of control came to 76.7%. With `Br.Cc1ccc(C(=O)Cn2c3c(sc2=N)CCCC3)cc1`, the Pct of control is 96.8%. Next, `O=c1[nH]c2ccccc2n1CCCN1CCC(n2c(=O)[nH]c3cc(Cl)ccc32)CC1`: 91.8%; `Cc1nn(-c2ccccc2)c(C)c1C=NN1CCN(Cc2ccccc2)CC1`: 85.5%; `O=C1CC(=O)c2c(Cl)c(Cl)c(Cl)c(Cl)c21`: 32.6%. Consider `CCCNC(C)C(=O)Nc1c(C)csc1C(=O)OC.Cl` (stereo not drawn), for which the Pct of control turned out to be 99.8%. Turning to `CC(=O)O.Cc1cc2c(C(C)C)c(O)c(O)c(C=O)c2c(O)c1-c1c(C)cc2c(C(C)C)c(O)c(O)c(C=O)c2c1O` [S2812], the Pct of control is 29.9%.
